# Measurements as given in the supplement of paper PMC8728848.
# Many of the other results were omitted from the sample, so the strongest signals are more common in it than they were.
# What was measured:
# Test in all cases: glycan array binding signal (z-score within array); higher = stronger binding
# Details in all cases: glycan notation: IUPAC condensed, linker removed
# [1] = target: Fuc(a1-2)Gal(b1-3)GalNAc(b1-3)Gal
# Outline: (§1)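 Glycan array data came from 3228 arrays in the Consortium for Functional Glycomics database, and only arrays with an available protein sequence were kept. Glycan names were put into IUPAC-condensed notation, and columns mapping to the same glycan were averaged. The binding signal is a within-array Z-score, averaged across arrays of one protein sequence run at different concentrations or buffers and across linkers. A negative Z-score can be read as non-binding.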
# [2] = target: Fuc(a1-2)Gal(b1-3)GlcNAc(b1-3)Gal(b1-4)Glc
# Outline: as §1
# [3] = target: Fuc(a1-2)Gal(b1-4)[Fuc(a1-3)]GlcNAc(b1-3)[Neu5Ac(a2-6)Gal(b1-4)GlcNAc(b1-6)]Gal(b1-4)Glc
# Outline: as §1
# [4] = target: Fuc(a1-2)[Gal(a1-3)]Gal(b1-4)GlcNAc(b1-2)Man
# Outline: as §1
# [5] = target: Fuc(a1-2)[GalNAc(a1-3)]Gal(b1-3)GalNAc(b1-3)Gal(a1-4)Gal(b1-4)Glc
# Outline: as §1
# [6] = target: Fuc(a1-2)[GalNAc(a1-3)]Gal(b1-3)GlcNAc(b1-2)Man(a1-3)[Fuc(a1-2)[GalNAc(a1-3)]Gal(b1-3)GlcNAc(b1-2)Man(a1-6)]Man(b1-4)GlcNAc(b1-4)GlcNAc
# Outline: as §1
# [7] = target: Fuc(a1-3)[Gal(b1-4)]GlcNAc(b1-2)Man(a1-3)[Fuc(a1-3)[Gal(b1-4)]GlcNAc(b1-2)Man(a1-6)]Man(b1-4)GlcNAc(b1-4)GlcNAc
# Outline: as §1
# [8] = target: Gal(a1-3)Gal(b1-3)GlcNAc(b1-3)GalNAc
# Outline: as §1
# [9] = target: Gal(a1-3)Gal(b1-3)[Fuc(a1-4)]GlcNAc(b1-2)Man(a1-3)[Gal(a1-3)Gal(b1-3)[Fuc(a1-4)]GlcNAc(b1-2)Man(a1-6)]Man(b1-4)GlcNAc(b1-4)GlcNAc
# Outline: as §1
# [10] = target: Gal(a1-3)GalNAc
# Outline: as §1
# [11] = target: Gal(a1-4)Gal(b1-4)GlcNAc
# Outline: as §1
# [12] = target: Gal(a1-4)Gal(b1-4)GlcNAc(b1-2)Man(a1-3)[Gal(a1-4)Gal(b1-4)GlcNAc(b1-2)Man(a1-6)]Man(b1-4)GlcNAc(b1-4)GlcNAc
# Outline: as §1
# [13] = target: Gal(a1-4)Gal(b1-4)GlcNAc(b1-3)Gal(b1-4)Glc
# Outline: as §1
# [14] = target: Gal(b1-2)Gal
# Outline: as §1
# [15] = target: Gal(b1-3)GlcNAc(b1-3)Gal(b1-4)Glc
# Outline: as §1
# [16] = target: Gal(b1-3)[Fuc(a1-4)]GlcNAc(b1-2)Man(a1-3)[Gal(b1-3)[Fuc(a1-4)]GlcNAc(b1-2)Man(a1-6)]Man(b1-4)GlcNAc(b1-4)[Fuc(a1-6)]GlcNAc
# Outline: as §1
# [17] = target: Gal(b1-4)Glc
# Outline: as §1
# [18] = target: Gal(b1-4)GlcNAc(b1-2)[Gal(b1-4)GlcNAc(b1-4)]Man(a1-3)[Gal(b1-4)GlcNAc(b1-2)Man(a1-6)]Man(b1-4)GlcNAc(b1-4)GlcNAc
# Outline: as §1
# [19] = target: Gal(b1-4)GlcNAc(b1-3)Gal(b1-4)Glc
# Outline: as §1
# [20] = target: Gal(b1-4)GlcNAc(b1-3)Gal(b1-4)GlcNAc(b1-3)Gal(b1-4)GlcNAc(b1-2)Man(a1-3)[Gal(b1-4)GlcNAc(b1-3)Gal(b1-4)GlcNAc(b1-3)Gal(b1-4)GlcNAc(b1-2)Man(a1-6)]Man(b1-4)GlcNAc(b1-4)[Fuc(a1-6)]GlcNAc
# Outline: as §1
# [21] = target: Gal(b1-4)GlcNAc(b1-3)GalNAc
# Outline: as §1
# [22] = target: Gal(b1-4)GlcNAc(b1-6)Gal(b1-4)GlcNAc
# Outline: as §1
# [23] = target: Gal(b1-6)Gal
# Outline: as §1
# [24] = target: Gal4S(b1-4)GlcNAc
# Outline: as §1
# [25] = target: GalNAc(b1-3)GalNAc
# Outline: as §1
# [26] = target: GlcA(b1-3)GlcNAc
# Outline: as §1
# [27] = target: GlcNAc(a1-4)Gal(b1-4)GlcNAc(b1-3)Gal(b1-4)[Fuc(a1-3)]GlcNAc(b1-3)Gal(b1-4)[Fuc(a1-3)]GlcNAc
# Outline: as §1
# [28] = target: GlcNAc(b1-3)Gal(b1-4)GlcNAc(b1-3)Gal(b1-4)GlcNAc(b1-2)Man(a1-3)[GlcNAc(b1-3)Gal(b1-4)GlcNAc(b1-3)Gal(b1-4)GlcNAc(b1-2)Man(a1-6)]Man(b1-4)GlcNAc(b1-4)GlcNAc
# Outline: as §1
# [29] = target: GlcNAc(b1-3)Gal(b1-4)GlcNAc(b1-3)Gal(b1-4)GlcNAc(b1-3)Gal(b1-4)GlcNAc(b1-3)Gal(b1-4)GlcNAc(b1-2)[GlcNAc(b1-3)Gal(b1-4)GlcNAc(b1-3)Gal(b1-4)GlcNAc(b1-3)Gal(b1-4)GlcNAc(b1-3)Gal(b1-4)GlcNAc(b1-6)]Man(a1-6)[GlcNAc(b1-3)Gal(b1-4)GlcNAc(b1-3)Gal(b1-4)GlcNAc(b1-3)Gal(b1-4)GlcNAc(b1-3)Gal(b1-4)GlcNAc(b1-2)Man(a1-3)]Man(b1-4)GlcNAc(b1-4)[Fuc(a1-6)]GlcNAc
# Outline: as §1
# [30] = target: GlcNAc(b1-3)[GlcNAc(b1-6)]Gal(b1-4)GlcNAc
# Outline: as §1
# [31] = target: GlcNAc(b1-4)GlcNAc(b1-4)GlcNAc
# Outline: as §1
# [32] = target: GlcNAc(b1-6)Gal(b1-4)GlcNAc
# Outline: as §1
# [33] = target: Kdn(a2-3)Gal(b1-4)Glc
# Outline: as §1
# [34] = target: Man(a1-2)Man(a1-3)[Man(a1-2)Man(a1-6)]Man
# Outline: as §1
# [35] = target: MurNAc(b1-4)GlcNAc
# Outline: as §1
# [36] = target: Neu5Ac(a2-3)Gal
# Outline: as §1
# [37] = target: Neu5Ac(a2-3)Gal(b1-3)GlcNAc(b1-4)Gal(b1-4)Glc
# Outline: as §1
# [38] = target: Neu5Ac(a2-3)Gal(b1-3)[Fuc(a1-4)]GlcNAc(b1-3)Gal(b1-4)[Fuc(a1-3)]GlcNAc
# Outline: as §1
# [39] = target: Neu5Ac(a2-3)Gal(b1-3)[Neu5Ac(a2-6)]GlcNAc(b1-3)[Fuc(a1-3)[Gal(b1-4)]GlcNAc(b1-6)]Gal(b1-4)Glc
# Outline: as §1
# [40] = target: Neu5Ac(a2-3)Gal(b1-3)]Neu5Ac(a2-3)Gal(b1-4)]GlcNAc
# Outline: as §1
# [41] = target: Neu5Ac(a2-3)Gal(b1-4)GlcNAc(b1-3)Gal(b1-4)GlcNAc(b1-6)[Gal(b1-3)]GalNAc
# Outline: as §1
# [42] = target: Neu5Ac(a2-3)Gal(b1-4)[Fuc(a1-3)]GlcNAc(b1-2)Man
# Outline: as §1
# [43] = target: Neu5Ac(a2-3)Gal(b1-4)[Fuc(a1-3)]GlcNAc(b1-3)Gal(b1-4)[Fuc(a1-3)]GlcNAc(b1-3)Gal(b1-4)[Fuc(a1-3)]GlcNAc
# Outline: as §1
# [44] = target: Neu5Ac(a2-3)Gal(b1-4)[Fuc(a1-3)]GlcNAc(b1-6)[Neu5Ac(a2-3)Gal(b1-3)]GalNAc
# Outline: as §1
# [45] = target: Neu5Ac(a2-6)Gal(b1-4)GlcNAc(b1-2)Man
# Outline: as §1
# [46] = target: Neu5Ac(a2-6)Gal(b1-4)GlcNAc(b1-3)Gal(b1-4)GlcNAc
# Outline: as §1
# [47] = target: Neu5Ac(a2-6)Gal(b1-4)GlcNAc(b1-3)Gal(b1-4)GlcNAc(b1-3)[Neu5Ac(a2-6)Gal(b1-4)GlcNAc(b1-3)Gal(b1-4)GlcNAc(b1-6)]GalNAc
# Outline: as §1
# [48] = target: Neu5Ac(a2-6)Gal(b1-4)GlcNAc(b1-3)Gal(b1-4)GlcNAc(b1-6)[Gal(b1-3)]GalNAc
# Outline: as §1
# [49] = target: Neu5Ac9Ac(a2-6)Gal(b1-4)GlcNAc
# Outline: as §1
# [50] = target: Neu5Gc(a2-8)Neu5Gc(a2-3)Gal(b1-4)GlcNAc(b1-3)Gal(b1-4)GlcNAc
# Outline: as §1
binder,measurement,setting,value
F17-L (Escherichia coli) (protein) GPDDYVPSQIAVNTSTLPGVVIGPADAHTYPRVIGELAGTSNQYVFNGGAIALMRGKFTPALPKIGSITYTFHQGNSRDSSDFDIYDIGVSGLGIIIGMAGYWPATPLVPINSSGIYIDPVGANTNPNTYNGATASFGARLFVAFVATGRLPNGYITIPTRQLGTILLEAKRTSLNNKGLTAPVMLNGGRIQVQSQTHHHHHH,glycan array binding signal (z-score),[1],-0.136
same,glycan array binding signal (z-score),[2],1.54
same,glycan array binding signal (z-score),[3],-0.136
same,glycan array binding signal (z-score),[4],0.196
same,glycan array binding signal (z-score),[5],0.104
same,glycan array binding signal (z-score),[6],-0.078
same,glycan array binding signal (z-score),[7],-0.072
same,glycan array binding signal (z-score),[8],-0.023
same,glycan array binding signal (z-score),[9],0.699
same,glycan array binding signal (z-score),[10],-0.118
same,glycan array binding signal (z-score),[11],1.8
same,glycan array binding signal (z-score),[12],22.9
same,glycan array binding signal (z-score),[13],2.92
same,glycan array binding signal (z-score),[14],-0.01
same,glycan array binding signal (z-score),[15],1.3
same,glycan array binding signal (z-score),[16],0.915
same,glycan array binding signal (z-score),[17],-0.096
same,glycan array binding signal (z-score),[18],-0.169
same,glycan array binding signal (z-score),[19],1.67
same,glycan array binding signal (z-score),[20],0.05
same,glycan array binding signal (z-score),[21],-0.12
same,glycan array binding signal (z-score),[22],-0.156
same,glycan array binding signal (z-score),[23],-0.146
same,glycan array binding signal (z-score),[24],-0.113
same,glycan array binding signal (z-score),[25],-0.19
same,glycan array binding signal (z-score),[26],1
same,glycan array binding signal (z-score),[27],-0.101
same,glycan array binding signal (z-score),[28],0.024
same,glycan array binding signal (z-score),[29],0.006
same,glycan array binding signal (z-score),[30],-0.228
same,glycan array binding signal (z-score),[31],-0.131
same,glycan array binding signal (z-score),[32],0.019
same,glycan array binding signal (z-score),[33],-0.136
same,glycan array binding signal (z-score),[34],-0.153
same,glycan array binding signal (z-score),[35],4.16
same,glycan array binding signal (z-score),[36],-0.099
same,glycan array binding signal (z-score),[37],-0.075
same,glycan array binding signal (z-score),[38],0.865
same,glycan array binding signal (z-score),[39],-0.114
same,glycan array binding signal (z-score),[40],0.01
same,glycan array binding signal (z-score),[41],-0.139
same,glycan array binding signal (z-score),[42],-0.12
same,glycan array binding signal (z-score),[43],-0.119
same,glycan array binding signal (z-score),[44],-0.152
same,glycan array binding signal (z-score),[45],-0.134
same,glycan array binding signal (z-score),[46],-0.069
same,glycan array binding signal (z-score),[47],-0.014
same,glycan array binding signal (z-score),[48],-0.112
same,glycan array binding signal (z-score),[49],-0.133
same,glycan array binding signal (z-score),[50],-0.129
